Shown are actives, neighbours in structure and some others; about 3.7% of the full set was active somewhere.
tim23-1 inh = inhibits growth of tim23-1 mutant yeast. S. cerevisiae tim23-1 growth, BacTiter-Glo luminescence, 24 h. hit rate 1.3% among 330,000. inhibition, % at 20 µM;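 active = growth inhibition of the mutant yeast at or above 50%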;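 note: temperature-sensitive mutant grown at 25 °C; plate controls were DMSO-treated mutant yeast for no effect and medium wells lacking yeast for full effect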
PfHsp90 yeast 2 = inhibits growth of yeast expressing Plasmodium falciparum Hsp90; hit rate 0.32% among 310,000; AID 504621; S. cerevisiae expressing PfHsp90, BacTiter-Glo ATP, 48 h; yeast lacking PDR1 and PDR3 efflux regulators; inhibition, % at 9.4 µM;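 active = every replicate shows inhibition above about 80%, whatever the replicate mean, limit read from the data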;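 note: 0% = DMSO neutral controls and 100% = 20 µM radicicol positive controls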
tim10-1 inh = growth inhibitors of tim10-1 mutant yeast. S. cerevisiae tim10-1 ts strain growth, BacTiter-Glo, 24 h. inhibition, % at 20 µM. hit rate 2.2% among 330,000. AID 463190;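 active = inhibition of at least 40%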;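 note: mutant grown at 25 °C; 0% = DMSO wells with yeast and 100% = wells holding no yeast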
TIM10 inh = TIM10 yeast growth inhibition. S. cerevisiae TIM10 strain growth, BacTiter-Glo luminescence, 24 h. inhibition, % at 10 µM. hit rate 1.4% among 330,000. AID 463195;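 active = inhibition of 40% or more at the single tested concentration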;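 note: wild-type TIM10 isogenic control strain grown at permissive 25 °C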
NALP3 yeast inh = inhibitors of NALP3 inflammasome in yeast; Yeast reconstituted NLRP3/ASC/caspase-1, beta-gal luminescence, 24 h; hit rate 0.39% among 330,000; inhibition, % at 10 µM;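 active = inhibition of 50% or more; inactive = inhibition below 50%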;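 note: plate controls were induced DMSO wells for no effect and uninduced yeast grown without galactose for full effect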
NALP3 confirm = confirmation of NALP3 inhibitors in yeast; shares compounds with NALP3 yeast inh; yeast expressing human NALP3, luminescence; hit rate 81% among 1,300; inhibition, % at 10 µM; AID 435006; in the data active = inhibition above about 48%
Casp1 ASC ctr = active in yeast caspase-1-ASC counter-screen for NALP3 inhibitors. shares compounds with NALP3 yeast inh. hit rate 66% among 1,000. inhibition, % at 10 µM. yeast expressing Caspase-1-ASC, luminescence counter screen
NALP3 retest = yeast NALP3 inhibition, confirmed on retest. shares compounds with NALP3 yeast inh. yeast expressing human NALP3, luminescence read-out. inhibition, % at 10 µM. hit rate 53% among 1,000. AID 488794
Active calls of the source: *; / = not tested or not shown. Cut-off read from the data, not from the text of the source, unless noted: active = inhibition above about 50%; inactive = the rest.

SMILES | tim23-1 inh | PfHsp90 yeast 2 | tim10-1 inh | TIM10 inh | NALP3 yeast inh | NALP3 confirm | Casp1 ASC ctr | NALP3 retest
CCSc1nnc(NC(=O)c2ccccn2)s1 | 6 | -18 | 32 | 17 | 55* | 61* | / | /
Cc1ccc(C2=NS(=O)(=O)N(C)C(C(=O)Nc3cc(C)n(CC(=O)N4CCC(C)CC4)n3)=C2)cc1 | 1 | -4 | -17 | -5 | -1 | / | / | /
FC(F)(F)c1cccc(N2CCc3cn[nH]c32)c1 | 41 | -20 | 23 | 15 | 97* | 99* | 99* | 97*
Clc1cccc(Cl)c1/C=N/Nc1c(Cl)cncc1Cl | -5 | 2 | 28 | 36 | 1 | / | / | /
O=C(OC1CCOC1=O)C1CCN(S(=O)(=O)c2c(Cl)cccc2Cl)CC1 (stereo not given) | 8 | -21 | 4 | -4 | 11 | / | / | /
NC(=O)CC(NC(=O)Cc1ccc(Br)cc1)c1ccc(N2CCC(Cc3ccccc3)CC2)c([N+](=O)[O-])c1 (stereo not given) | 5 | -3 | 8 | 12 | 51* | 80* | 18 | 4
O=C(COc1ncnc2ccccc12)c1ccc2c(c1)OCCO2 | 48 | 15 | 20 | 40 | 53* | 69* | 44 | 45
COc1ccccc1-c1nnc2sc(-c3cc4ccccc4o3)nn12 | -50 | 43 | -43 | -3 | 59* | 70* | / | /
CCCCNC(=O)Oc1c(Br)cc2sc(=O)oc2c1Br | -11 | / | 35 | -9 | 72* | 62* | / | /
COc1cc(Cl)c(S(=O)(=O)N2CCCC2)cc1Cl | 29 | 21 | 13 | 17 | 66* | 70* | / | /
c1ccc(-c2nc(Sc3ncnc4c3cnn4-c3ccccc3)n[nH]2)cc1 | 31 | / | 27 | 18 | 50 | 69* | / | /
COc1ccc(CCNC(=O)c2ccc3ccccc3n2)cc1 | 15 | -11 | -30 | 2 | 52* | 67* | 41 | 30
CCOC(=O)C1=C(C(=O)OCC)N(Cc2ccccc2)CCC1=O | / | 11 | / | / | / | / | / | /
COCCn1c(SCC(=O)Nc2ccccc2OC)nc2ccccc2c1=O | 14 | 11 | -22 | -13 | 14 | / | / | /
Cc1ccc(S(=O)(=O)Nc2cccnc2Oc2ccc(Cl)cc2)cc1 | 46 | 10 | 10 | 22 | 24 | / | / | /
CC(C)(C)Nc1ncnc2c1cnn2-c1ccccc1 | 17 | 27 | -25 | -32 | 66* | 74* | 80* | 73*
CC(/C=C1\SC(=S)N(NS(=O)(=O)c2ccccc2)C1=O)=C\c1ccccc1 | 41 | -24 | 2 | 3 | -1 | / | / | /
CCN(CC)c1ccc(Nc2nc(Cl)ncc2Br)cc1 | 17 | 12 | 22 | -16 | 54* | 64* | 54* | 44
COc1cccc2cc(-c3ccccc3)c(=O)oc12 | 32 | 7 | -15 | 8 | 54* | 72* | 58* | 50*
O=C(c1cccs1)c1coc2ccc(O)cc12 | 12 | -36 | -12 | 39 | 67* | 86* | 87* | 76*
Cc1c(C=O)c2ccccn2c1C(=O)c1ccc(F)cc1 | 35 | 40 | -10 | -8 | 59* | 72* | 60* | 54*
Cc1ccc(-c2csc3ncnc(N4CCN(C(=O)c5ccccc5)CC4)c23)cc1 | 37 | 1 | 25 | 27 | 14 | / | / | /
Oc1cccc(-c2nc3ccccc3s2)c1 | 47 | -21 | 34 | 29 | 73* | 84* | 82* | 69*
Cc1ccc(C(=O)NC(=C(Cl)Cl)S(=O)(=O)c2ccc(Cl)cc2)cc1 | 35 | -12 | 7 | -2 | 57* | 41 | 33 | 40
O=C(c1cc(COc2c(F)cccc2F)on1)N1CCC(c2ccccc2Cl)C1 (stereo not given) | 16 | -8 | 20 | 5 | 8 | / | / | /
SMILES | tim23-1 inh | PfHsp90 yeast 2 | tim10-1 inh | TIM10 inh | NALP3 yeast inh | NALP3 confirm | Casp1 ASC ctr | NALP3 retest
O=c1c2ccccc2nnn1Cc1ccc(Br)cc1 | -2 | 15 | 21 | 7 | 50* | 66* | 57* | 58*
Cc1cc(SCC(=O)N/N=C/c2ccc(O)c(O)c2)nc2ccccc12 | 11 | -4 | -2 | -10 | 17 | / | / | /
COc1ccc(NC(=O)c2cc(C(=O)Nc3ccc(OC)cc3OC)cc([N+](=O)[O-])c2)c(OC)c1 | 8 | -33 | 14 | 6 | 20 | / | / | /
NC(CCCCc1ccccc1)c1cccc2ccccc12 (stereo not given) | 22 | / | -6 | 36 | 38 | / | / | /
O=C(COc1ccc(Cl)cc1[N+](=O)[O-])NC1CCCCC1 | 8 | 16 | -16 | -16 | 53* | 48 | 58* | 47
Cc1nc2sc(C(c3ccccc3)N3CCOCC3)c(O)n2n1 (stereo not given) | 0 | 8 | -7 | -4 | 8 | / | / | /
O=C(Nc1cccnc1)c1cc(Br)c(Br)s1 | -4 | 3 | -5 | 10 | 9 | / | / | /
COc1cc(NC(=O)c2c(Cl)cnn2C)c(OC)cc1Cl | 10 | -30 | 21 | 1 | 12 | / | / | /
COc1cccc(CN(C)C(=O)c2csc3c2CCCC3)c1OC | 7 | 9 | -20 | -32 | 51* | 40 | 50* | 40
CCOc1cc(Cl)c(CNCCCN2CCOCC2)cc1OC | -39 | -1 | -20 | -18 | 5 | / | / | /
O=C(NNC(=S)Nc1ccc(Br)cc1)c1cccnc1 | 14 | -19 | 18 | 13 | 53* | 50* | / | /
CC(C)(C)c1nn(-c2ccccc2)c2[nH]c(=O)c(CNCc3ccco3)cc12 | 38 | -4 | 36 | 23 | 12 | / | / | /
COc1cc2c3c(n(C)c(=O)c2cc1OC)-c1cc2c(cc1C3=O)OCO2 | / | -58 | / | / | / | / | / | /
O=C(CN1C(=O)NC2(CCCCC2)C1=O)Nc1ccccc1N1CCCCC1 | 16 | 5 | 9 | 0 | 10 | / | / | /
O=C1c2cccc3c(Nc4ccccc4Cl)c([N+](=O)[O-])cc(c23)C(=O)N1CCO | 42 | -28 | 1 | -15 | 54* | 71* | 56* | 56*
Nc1ncc(Br)cc1S(=O)(=O)N1CCCCCC1 | 5 | 15 | -13 | -11 | 53* | 59* | 56* | 38
CC(=O)/C(=C\N(C)C)Sc1ccc(Cl)cc1 | -2 | -25 | -8 | -4 | 12 | / | / | /
CC(=O)Nc1cccc(-c2nc3ccccc3s2)c1 | 39 | 10 | 16 | 8 | 54* | 46 | / | /
OC12CC3C[C@H](C1)C(N1CCOCC1)[C@@H](C3)C2 (stereo not given in full) | 4 | 10 | -16 | -2 | 1 | / | / | /
CSc1ncc(C(=O)Nc2ccccc2)cn1 | -3 | 9 | -44 | -6 | 59* | 72* | 57* | 55*
COc1ccc(CN2CCN(C(=O)c3cccc4ccccc34)CC2)cc1OC | 17 | 0 | 15 | 4 | 27 | / | / | /
CN1CCc2nc3ccc(Cl)cc3c(-c3ccccc3Cl)c2C1 | 12 | 9 | 6 | 12 | 57* | 57* | 42 | 41
COc1ccc(C(=O)NC(=S)N2CCOCC2)cc1[N+](=O)[O-] | -17 | -16 | 2 | 1 | 13 | / | / | /

Source: PubChem BioAssay (several laboratories)
